According to PubChem BioAssay (NCI):
This is part of a sample that, as a whole, favours compounds with a hit. Of some 83,000 tested, about 20% had one in any assay.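 Testing used 96-well plates and a 48-hour single-concentration exposure. Example: -40 means 40% of the starting cells died.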 Calls of active or inactive are those of the source. Rule for the calls: active = growth percent below 10; inactive = the rest.

Tested on: HOP-62 NSCLC
Test: NCI-60 one-dose screen, 48 h (100 = growth as untreated, 0 = no growth, -100 = all killed)
Details: 10 µM unless noted

Compound	growth
CS(=O)(=O)c1ccc(/C(=N/NC(N)=S)c2ccc(F)cc2)cc1	105% (inactive)
CC1(C)CC[C@]2(CO)CC[C@]3(C)C(=CC[C@@H]4[C@@]5(C)CCNCC(C)(C)[C@@H]5CC[C@]43C)[C@@H]2C1	99.3% (inactive)
C=C(CNCCc1ccc(O)cc1)[C@@H]1CC[C@]2(CO)CC[C@]3(C)[C@H](CC[C@@H]4[C@@]5(C)CCC(N)C(C)(C)[C@@H]5CC[C@]43C)[C@@H]12 (stereo not given in full)	-74.7% (active)
C(=N\Nc1nnc2n1N=C(c1ccccc1)CS2)/c1ccc(OCc2ccccc2)cc1	110% (inactive)
O=C(/C=C\c1ccc(O)c(O)c1)c1ccccc1O	98.7% (inactive)
COc1ccc(/C=C2/CCc3cc4ccc(OC)cc4[o+]c32)c(O)c1	95.9% (inactive)
Cc1ccc(-c2nnc(SCc3nc(N)nc(Nc4ccccc4F)n3)n2-c2ccccc2)cc1	94.6% (inactive)
O=C(Nc1cccc(Cl)c1)Oc1c(Cl)c(Cl)c(Cl)c(Cl)c1Cl	81.7% (inactive)
COc1ccc(-c2csc(NC(=O)CSc3nc(C)cc(=O)[nH]3)n2)cc1	118% (inactive)
Cc1c(C)c2c(c(C)c1OC(=O)CCC(=O)[O-])CCC(C)(CCCCCCCCCCC[P+](c1ccccc1)(c1ccccc1)c1ccccc1)O2 (stereo not given)	-67.7% (active)
CCN(CC)CCCNC(=O)c1c2c(n3ccccc13)C(=O)c1ncccc1C2=O	-69% (active)
O=C(/C=C/c1ccc([N+](=O)[O-])cc1)c1cccc(Nc2nc(Nc3ccccc3)nc(Nc3ccccc3)n2)c1	69.2% (inactive)
CN1CC(c2ccccc2)C(C(=O)c2ccc(Br)cc2)C12C(=O)Nc1ccccc12 (stereo not given)	94.8% (inactive)
COCCNC(=O)Cc1cc(-c2ccc(Cl)cc2)n(-c2ccccc2)c1C	2.89% (active)
CNc1nc2ncc(-c3c(C)noc3C)cc2n1Cc1ccccc1	41.4% (inactive)
CC1(C)CC[C@]2(CO)CC[C@]3(C)[C@H](CC[C@@H]4[C@@]5(C)CC[C@H](O)C(C)(C)[C@@H]5CC[C@]43C)[C@H]2[C@H]1O	54.6% (inactive)
COC(=O)[C@@H](Cc1c[nH]c2ccccc12)NC[C@@H](O)CN1C(=O)/C(=C\c2cc(OC)c(OC)c(OC)c2)c2ccccc21	64.8% (inactive)
CCc1ccc(Cc2cnc(NC(=O)c3cc(C)oc3C)s2)cc1	56.9% (inactive)
CN1CCN(CC(=O)N(C)c2ccc(N=C(c3ccccc3)c3c(O)[nH]c4ccc([N+](=O)[O-])cc34)cc2)CC1	85.1% (inactive)
COc1cc2c(c(OC)c1OC)CCC(c1cccc(NC(=O)c3cccc(Cl)c3)c1)O2 (stereo not given)	92.8% (inactive)

Compound	growth
O=C1C2C(c3cccs3)C=C(c3ccc(Cl)cc3)N2C(=S)N1c1ccccc1 (stereo not given)	101% (inactive)
CCN1CCN(c2cc(C(=O)Nc3cccc(Nc4ccc5c(OC)cccc5n4)c3)cc(C(F)(F)F)c2)CC1	5.17% (active)
CCCNNC(=O)c1ccc(CNC(=O)/C=C/c2ccccc2)cc1	20.3% [2.5 µM] (inactive)
CC(=O)Oc1ccccc1C(=O)N(Cc1ccc2c(Cl)cc(Cl)c(O)c2n1)c1ccccc1	36.6% (inactive)
CN(C)c1ccc(/C=N/NC(=O)CSc2nc3sc4c(c3c(=O)n2-c2ccccc2)CCCCC4)cc1	21.5% (inactive)
N#Cc1nn(-c2ccccn2)c(N)c1C#N	97.1% (inactive)
CC(Cc1cccc2ccccc12)C(N)=O (stereo not given)	94.6% (inactive)
Cc1nc2ccccc2c(/C=C/c2ccc(Br)cc2)c1C(=O)/C=C/c1ccccc1	-35.1% (active)
c1ccc2[nH]c(-c3ccc(-c4nccc5c4[nH]c4ccccc45)cc3)nc2c1	86.1% (inactive)
Cc1[nH]c(C(=O)Nc2ccc(C(N)=O)cc2OC(C)C)c(Cl)c1Cl	92.7% (inactive)
C/C=C(/C)C(=O)O[C@@H]1CC(C)(C)CC2C34OC(=O)[C@@]21CC[C@@]3(C)[C@]1(C)CCC2C(C)(C)C(=O)CC[C@]2(C)C1C[C@@H]4O (stereo not given in full)	74.3% (inactive)
C=C(C[n+]1ccccc1)[C@@H]1CC[C@]2(C(=O)OC)CC[C@]3(C)[C@H](CC[C@@H]4[C@@]5(C)CCC(=O)C(C)(C)[C@@H]5CC[C@]43C)[C@@H]12	103% (inactive)
COC(=O)c1c(C(=O)OC)c2ccc3c4ncccc4ccc3n2c1C(=O)c1ccc(C)cc1	76.7% (inactive)
O=C1c2ccccc2-c2c1c1ccncc1c(=O)n2CCCn1ccnc1	39.9% (inactive)
O=C1Nc2ccccc2/C1=C/c1cccn1CCCCCCn1c2ccccc2c(=O)c2ccccc21	63.2% (inactive)
O=C(Nc1ccccc1CNc1nc(Nc2ccc(OCCN3CCCC3)cc2)ncc1Cl)NC1CCCCC1	83.3% (inactive)
CSc1nc(CC(C)C)c(C#N)c(=O)n1C	79.3% (inactive)
CS(=O)(=O)Nc1cc(-c2ccc3ncnc(Nc4cccc(Cl)c4)c3c2)cnc1Cl	3.9% (active)
N#Cc1c(-c2ccc(Cl)cc2)nc(NN=Cc2cccc(Cl)c2)nc1N1CCOCC1	92.7% (inactive)
CNC1=C([N+](=O)[O-])C(c2ccc(OC)cc2)C(C#N)=C(c2ccc[nH]2)O1 (stereo not given)	99% (inactive)
